From PubChem
ClpP mod: qHTS Assay for Activators of ClpP; ATP-dependent Clp protease proteolytic subunit (Bacillus subtilis (strain 168)), P80244; purified B. subtilis ClpP, FRET peptide cleavage, 20 min; Potency, µM (titrated, usually from 57.5 µM); 340,000 compounds, 1.9% hits; AID 651965, 2013; active = well fitted falling curve with a large enough effect; inconclusive = small, poorly fitted or top-dose-only effect; inactive = no such curve, though single readings can be large or run the other way; note: the source files actives as falling curves though it sought activators and does not explain the sign; nearly all actives have a fitted effect of over 65% in size
Target sequence (P80244 whole entry, looked up): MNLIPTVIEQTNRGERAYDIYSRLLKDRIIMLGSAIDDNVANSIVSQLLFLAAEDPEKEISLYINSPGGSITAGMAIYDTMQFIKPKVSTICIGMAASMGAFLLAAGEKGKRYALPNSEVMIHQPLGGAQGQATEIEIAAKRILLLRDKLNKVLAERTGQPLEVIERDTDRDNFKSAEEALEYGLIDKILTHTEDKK
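Purified B. subtilis ClpP, 10 microg/mL final in Tris/HCl pH8 with KCl, BSA, glycerol and Tween-20, cleaved an Abz/nitrotyrosine-quenched decapeptide. Fluorescence (ex 320, em 430) was read at 0 and 20 min at room temperature. Delta was normalized to 5.8 microM ADEP and DMSO/no-enzyme controls.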
Pin1 inh: blocks the human prolyl isomerase Pin1; Q13526; Pin1 FP peptide displacement, HiFluor488, 10 min; Potency, µM (doses to about 115 µM), hits mostly inhibitors; 390,000 compounds, 0.009% hits; AID 504891; active = well fitted inhibition curve with a large enough effect in the polarisation, with a control signal flat, not every such curve was filed as active; inconclusive = small, poorly fitted or top-dose-only effect, or effect the other way, or a change in a side signal; inactive = no such curve, though single readings can be large or run the other way; the % refers to the polarisation
Target sequence (Q13526 whole entry, looked up): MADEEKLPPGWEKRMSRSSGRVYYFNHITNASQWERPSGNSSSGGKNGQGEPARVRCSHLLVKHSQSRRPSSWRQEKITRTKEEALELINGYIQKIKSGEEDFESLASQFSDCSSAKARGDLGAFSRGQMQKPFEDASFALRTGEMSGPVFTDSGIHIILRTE
USP2a block: inhibitors of human ubiquitin-specific protease USP2a; Potency, µM (highest dose often 38.3 µM), most hits filed as inhibitors; USP2 core, Ub-CHOP2 coupled fluorogenic reporter, 485/531; 330,000 compounds, 0.01% hits; AID 463254
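Deubiquitinase activity read as fluorescence (485/531 nm) after Ub-CHOP2 cleavage activates the enterokinase reporter on its substrate; USP2 core 10nM, Ub-CHOP2 and substrate 25nM each, 30min compound preincubation then 60min RT; data normalized to NEM, curves fitted.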
a7 integrin act: activates integrin-mediated alleviation for muscular dystrophy | Potency, µM (series often up to 38.3 µM), usual class: activators | AID 624291 | 350,000 compounds, 0.064% hits | alpha7betagal myoblasts, beta-gal FDG fluorescence, 48 h; note: nearly all actives have a fitted effect of over 60% in size
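Alpha7betagal+/- myoblasts (passage 13) were plated 16-24 hr, then exposed to compounds (1:260 dilution of DMSO stock) for 48 hours at 37C. After MPER lysis, β-galactosidase reporter activity was read as FDG fluorescence (ex 480/em 540) after 30 minutes.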
IL-2 act: activates IL-2 in a cell-based reporter assay; IL-2 activation reporter assay, cell-based qHTS; stimulated with anti-CD3/CD4/CD28 beads; in transgenic mouse T cells; activation, % (series mostly up to about 46 µM); 360,000 compounds, 0.065% hits; AID 652025; in the data active = activation above about 50%; inconclusive = mostly about 30% to 49%
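First, unstimulated transgenic mouse T cells were exposed to compound for 60 min. Next, anti-CD3/anti-CD4-coated beads with anti-CD28 were added. Finally, after 18 h at 37 degrees C, EGFP and DsRed were imaged.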
PKM2 act: increases activity of human pyruvate kinase M2. purified PKM2, Kinase-Glo ATP luminescence, activation; response scale: 0% is enzyme alone, no compound. AID 1631. 260,000 compounds, 0.34% hits. Potency, µM (series often up to 57.5 µM), actives largely listed as activators; note: nearly all actives have a fitted effect of over 55% in size
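Kinase-Glo luminescence reports ATP generated from ADP (0.1 mM) and PEP (0.5 mM) by purified hPK-M2 after 1 h at room temperature, pH 7.2 imidazole buffer; intermediate enzyme activity allows detecting inhibitors and activators.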
Each line names hits and unclear results; the compound was inactive in the other large screens. Shown are actives, neighbours in structure and some others; about 1.9% of the full set was active somewhere. Unless noted, calls come from the whole dose curve; as a rule, active = well fitted curve in the direction sought with a large enough effect; inconclusive = small, poorly fitted or top-dose-only effect, or another doubt; inactive = no such curve, though single readings can be large; an effect the other way counts as inactive or inconclusive.

COc1cc2c(=O)n(Cc3ccccc3)c(=O)n(CC(=O)NCC3CCCO3)c2cc1OC (stereo not given)	ClpP mod inconclusive
COc1ccc(CCNC(=O)c2cc(-c3cc(C)ccc3O)n[nH]2)cc1OC	a7 integrin act 10µM
N#Cc1cccc(NC(=O)CSc2ccc3c4c(cccc24)C(=O)c2ccccc2-3)c1	Pin1 inh inconclusive
Cc1cc2n(n1)C(c1ccco1)Nc1ccccc1-2 (stereo not given)	ClpP mod inconclusive
CCOC(=O)c1oc2cc(O)cc(C)c2c1C	ClpP mod 13µM (no result: USP2a block, PKM2 act)
COCCN(C(=O)COC(=O)c1oc2ccc(OC)cc2c1C)c1c(N)n(Cc2ccccc2)c(=O)[nH]c1=O	ClpP mod 13µM, a7 integrin act inconclusive (no result: PKM2 act)
O=C(NC1CCCCC1)[C@@H]1CC=C[C@@H]2CCN(Cc3ccc(Cl)c(Cl)c3)C(=O)[C@@H]21	none (no result: Pin1 inh, USP2a block, a7 integrin act, IL-2 act, PKM2 act)
Cc1nc2c(C(=O)NC(C)c3ccccc3)cnn2c(C)c1Cc1ccccc1 (stereo not given)	ClpP mod 31.6µM (no result: USP2a block, a7 integrin act, IL-2 act, PKM2 act)
COc1ccc(OC)c2c(=O)cc(C(=O)O)[nH]c12	none
Cc1ccc2nc(-c3ccc(SCC(=O)Nc4nc(C)cs4)nc3)[nH]c2c1	ClpP mod 7.9µM
Cc1ccc(C)c(S(=O)(=O)NC(C)C(=O)Nc2ccc(-c3nc4ccccc4s3)cc2)c1 (stereo not given)	ClpP mod 32µM
Cc1ccc(-c2nnc(-c3ccccc3)o2)cc1	ClpP mod inconclusive
CCCC(=O)Nc1ccc(C(=O)N/N=C/c2ccc([N+](=O)[O-])o2)cc1	ClpP mod 32µM
C/C(=C\c1ccc(C)o1)C(=O)c1c(C)cc(C)[nH]c1=O	PKM2 act 10µM
Cc1cc(NC(=O)CSc2nnc(-c3ccoc3C)o2)no1	PKM2 act 15.8µM
COc1cccc(-c2nnc(-c3ccco3)o2)c1	none
CCOC(=O)/C(C(N)=NCCO)=C(/O)c1ccccc1	a7 integrin act 13µM
N#CC(C(=O)NCc1ccccc1)c1nc2ccccc2nc1N1CCCC1 (stereo not given)	Pin1 inh inconclusive, IL-2 act 153
FC(F)(F)c1cc(-c2cccs2)nc(-n2cc(Br)cn2)n1	ClpP mod 32µM
CCCCCCC(=O)Nc1ccc(C(=O)N/N=C/c2cccnc2)cc1	none
O=C1NC(c2ccc3ccccc3c2)Nc2ccccc21 (stereo not given)	none (no result: Pin1 inh, USP2a block, PKM2 act)
Clc1ccccc1-c1nn2c(-c3cc(-c4ccccc4)n[nH]3)nnc2s1	none (no result: USP2a block, a7 integrin act, IL-2 act, PKM2 act)
Cc1ccc(O)c(CC(C)C)n1	ClpP mod 3.5µM, Pin1 inh inconclusive, USP2a block inconclusive
O=C(c1cnc(N2CCCCC2)c2ccccc12)N1CCN(c2ccc(Cl)cc2)CC1	ClpP mod 25.1µM (no result: USP2a block, a7 integrin act, IL-2 act, PKM2 act)
CCOc1ccc(/C=C/C(=O)N2CCOCC2)cc1OC	ClpP mod inconclusive, a7 integrin act inconclusive
Cc1ccc(S(=O)(=O)NNC(=S)Nc2ccc(Cl)cc2)cc1	ClpP mod 28µM
C/C(=C\c1cccc(Br)c1)C(=O)c1c(C)cc(C)[nH]c1=O	none (no result: PKM2 act)
Cc1nnc(NCc2ccccc2)c2ccccc12	none
CC(NS(=O)(=O)c1cccc(Cl)c1)C(=O)Nc1ccc(-c2nc3ccccc3s2)cc1 (stereo not given)	ClpP mod 35µM
NC(=O)CCn1c2ccccc2c2ccccc21	none (no result: ClpP mod)
Cc1nc2ccc([N+](=O)[O-])cc2c(=O)n1Cc1ccc(Cl)cc1	Pin1 inh inconclusive
O=S1(=O)N=C(OCc2ccccc2)c2ccccc21	none (no result: ClpP mod, USP2a block, a7 integrin act, IL-2 act, PKM2 act)
[N-]=[N+]=CC(=O)C(Cc1ccccc1)N1C(=O)c2ccccc2C1=O (stereo not given)	PKM2 act 11µM
CCOC(=O)Cc1c(C)nc2c(-c3ccc(Cl)cc3)c[nH]n2c1=O	ClpP mod 3.2µM
Cc1nc(NCc2ccco2)c2oc3ccccc3c2n1	ClpP mod 14µM
Cc1c(C(=O)N2CCN(c3ccccc3)CC2)oc2c(F)cccc12	none
CN(C)c1ccc(C(I)C(I)c2ccnc3ccccc23)cc1 (stereo not given)	none (no result: Pin1 inh, USP2a block, a7 integrin act, IL-2 act, PKM2 act)
CN(C)c1ccc(/C=N/NC(=O)c2cnc3ccccc3c2)cc1	Pin1 inh inconclusive, IL-2 act 170
O=c1[nH]ncc(N2CCN(C(c3ccccc3)c3ccccc3)CC2)c1Cl	ClpP mod 28µM
